HPGD inh = blocks human HPGD enzyme activity; purified HPGD, NADH fluorescence kinetic, PGE2 substrate; P15428; Potency, µM, for inactives: top-dose activity change, negative = inhibition, hits mostly inhibitors; 150,000 compounds, 4.3% hits; active = well fitted inhibition curve with a large enough effect, not every such curve was filed as active; inconclusive = small, poorly fitted or top-dose-only effect, or another doubt; inactive = no such curve, though single readings can be large or run the other way; also: potency is read from the fitted curve at half-maximal effect
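20 nM HPGD preincubated 15 min at room temperature with compound in 50 mM Tris-HCl pH 8, 0.01% Tween 20. Started with 1 mM NAD+ and 30 uM prostaglandin E2; NADH fluorescence (360/450 nm) read 5 times over 30-s intervals, last minus first.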
IMPase cell inh = membrane-permeable compound that blocks inositol monophosphatase. CHO-M1 cells, IP1 accumulation, HTRF TR-FRET ratio. inhibition (IP1 accumulation), % at 46.1 µM. 120,000 tested, under 10 active; active = well fitted curve in the direction sought with a large enough effect in the signal ratio, not every such curve was filed as active; inconclusive = small, poorly fitted or top-dose-only effect, or a change in a side signal; inactive = no such curve, though single readings can be large or run the other way; the % refers to the signal ratio;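 also: cells stimulated with carbachol in lithium chloride buffer; plate controls were DMSO basal wells for no effect and reference inhibitor wells for full effect; higher means more IMPase inhibition seen as more IP1 and lower FRET ratio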
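The IP-One HTRF competitive assay in carbachol-stimulated CHO-M1 cells quantifies cellular IP1. Compounds spanned up to 46 uM final, and activity is expressed as AC50 from concentration-response fits of the ratio and donor data.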
NPSR antagonist = antagonists of human neuropeptide S receptor cAMP signaling. CHO-NPSR cells, cAMP TR-FRET, antagonist mode. 220,000 compounds, 1% hits. AID 1461. Potency, µM (titrated, usually from 38.3 µM), without a hit: at the top dose activity change, negative = inhibition, hits mostly inhibitors. Q6W5P4; also: potency is read from the fitted curve at half-maximal effect; nearly all actives have a fitted effect of over 50% in size
IMPase Li inh = cell-permeable IMPase inhibitors with lithium potentiation; CHO-M1 cells, IP1 TR-FRET (IP-One), carbachol + lithium; 210,000 compounds, 0.35% hits; Potency, µM (top dose mostly 59.4 µM), for the others: at the top dose activity, negative = IMPase inhibition, most hits filed as inhibitors;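 also: IP1 builds up when IMPase is blocked and the TR-FRET signal falls; potency is read from the fitted curve at half-maximal effect; plate controls were basal vehicle for no effect and high inhibitor control for full effect; nearly all actives have a fitted effect of over 50% in size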
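CHO cells stably expressing M1 receptor (2000/well, cultured 16–30 h) treated 30 min at 37C with compound plus low lithium. Cytosolic IP1 by TR-FRET (665/620 ratio and 620 channel) after 10 min lysis; AC50 by Hill fit.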
ALDH1A1 inh = ALDH1A1 (human) enzyme inhibition; P00352; Purified ALDH1A1, NADH fluorescence, propionaldehyde substrate; Potency, µM (top dose mostly 75.3 µM), inactives show at the top dose activity, negative = inhibition, actives largely listed as inhibitors; 220,000 compounds, 7.3% hits; active = well fitted inhibition curve with a large enough effect, not every such curve was filed as active; inconclusive = small, poorly fitted or top-dose-only effect, or another doubt; inactive = no such curve, though single readings can be large or run the other way;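 also: potency is read from the fitted curve at half-maximal effect; plate controls were no enzyme wells and a reference inhibitor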
12-hLO inh = inhibitors of human 12-lipoxygenase (ALOX12); AID 1452; 150,000 compounds, 0.12% hits; Potency, µM (series often up to 57.1 µM), for the others: at the highest dose activity change, negative = inhibition, hits mostly inhibitors; purified 12-hLO, xylenol orange hydroperoxide absorbance; also: potency is read from the fitted curve at half-maximal effect; nearly all actives have a fitted effect of over 55% in size
Target sequence (P18054 whole entry, looked up): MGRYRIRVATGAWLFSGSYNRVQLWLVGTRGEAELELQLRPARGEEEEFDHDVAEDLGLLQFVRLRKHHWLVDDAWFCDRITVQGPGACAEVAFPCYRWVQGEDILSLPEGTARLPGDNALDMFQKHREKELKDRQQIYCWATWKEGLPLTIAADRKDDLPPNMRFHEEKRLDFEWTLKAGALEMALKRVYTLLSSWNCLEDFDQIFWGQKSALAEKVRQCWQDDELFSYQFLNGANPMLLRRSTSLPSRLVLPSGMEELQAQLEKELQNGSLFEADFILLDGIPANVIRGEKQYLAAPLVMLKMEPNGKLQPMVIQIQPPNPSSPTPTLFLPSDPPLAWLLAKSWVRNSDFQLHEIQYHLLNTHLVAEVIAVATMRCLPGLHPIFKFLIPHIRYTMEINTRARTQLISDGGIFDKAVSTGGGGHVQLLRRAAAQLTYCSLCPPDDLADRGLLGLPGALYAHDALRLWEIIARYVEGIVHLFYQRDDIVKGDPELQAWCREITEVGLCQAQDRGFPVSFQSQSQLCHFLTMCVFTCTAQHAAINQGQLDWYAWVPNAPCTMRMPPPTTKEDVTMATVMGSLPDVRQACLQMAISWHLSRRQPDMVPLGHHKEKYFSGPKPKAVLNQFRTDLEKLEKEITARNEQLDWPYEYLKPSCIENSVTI
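150 nM 12hLO, 25 mM Hepes pH 7.0 + 0.01% Triton X-100; cpd preinc 15 min RT; 40 uM arachidonic acid, 30 min RT; Fe-XO 30 min; A573/A405 ratio as read-out.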
* hit, by the source's call; u = inconclusive; x = not tested or not shown; [ ] = remark or other dose. In the library only some 8.9% were active in any assay of this set; here they are far more common. Unless noted, calls follow the shape of the dose curve; as a rule, active = well fitted curve in the direction sought with a large enough effect; inconclusive = small, poorly fitted or top-dose-only effect, or another doubt; inactive = no such curve, though single readings can be large; an effect the other way counts as inactive or inconclusive. Unless noted, % is scaled to controls: 0 for no effect and ±100 for the full control effect.

SMILES	HPGD inh	IMPase cell inh	NPSR antagonist	IMPase Li inh	ALDH1A1 inh	12-hLO inh
COc1ccc(NCc2nnc(SCC#N)n2-c2ccccc2OC)cc1	-5%	2	-26%[46.1 µM]	-8%[38.3 µM]	5%	-9%
COc1ccc(CCNC(=O)COC(=O)C23CC4CC(CC(C4)C2)C3)cc1	-3%	3	9%	-2%	22µM*	1%
CCC(SC1=N/C(=C/c2ccccc2)C(=O)N1c1ccccc1)C(=O)Nc1cc(C)on1 (centres undefined)	u	7	-34%	8%	18µM*	-3%
O=C(Nc1ccccc1C(F)(F)F)Nc1cccc2ccccc12	-23%	-1	-11%[46.1 µM]	-5%[38.3 µM]	-1%	-1%
Cc1cc(Cl)c(S(=O)(=O)N/N=C/c2ccc3c(c2)OCO3)c(Cl)c1	-20%	6	-11%[46.1 µM]	32%[38.3 µM]	11µM*	u
CC1CCCC(C)N1C(=O)CSc1nnc(-c2c[nH]c3ccccc23)o1 (centres undefined)	-23%	-4	-28%[46.1 µM]	-9%[38.3 µM]	10µM*	6%
Cc1ccc(CNC(=O)/C=C/c2ccc(Br)o2)cc1	-28%	x	5%	-1%	3.5µM*	-5%
O=C(c1cc(-c2ccc(Cl)c(Cl)c2)on1)N1CCN(c2ccccc2)CC1	-4%	5	-14%[46.1 µM]	18%[38.3 µM]	4%	-7%
CN(C1CCCCC1)S(=O)(=O)c1ccc(S(=O)(=O)N2CCN(CCC#N)CC2)cc1	-11%	-1	-11%	12%	4%	1%
CCOc1cc(CNc2ncc(-c3ccc(OC)cc3)n2C)ccc1O	-7%	-4	-19%[46.1 µM]	21%[38.3 µM]	14µM*	-7%
Cc1ccc(C)c(NC(=S)NNC(=O)c2csc3c2CCCC3)c1	-11%	6	-17%[46.1 µM]	37%[38.3 µM]	8.9µM*	u
CN(C)c1ccc(S(=O)(=O)c2ccc(Cl)cc2)cc1	u	10	-18%[46.1 µM]	-12%[38.3 µM]	u	-5%
Cc1ccc(S(=O)(=O)N(C)c2ccc(OCC(=O)OCc3c(C)noc3C)cc2)cc1	u	7	-21%[46.1 µM]	13%	-8%	2%
COc1ccc(CCNC(=S)Nc2cccc(C)c2)cc1	-6%	-6	-2%[46.1 µM]	33%[38.3 µM]	-13%	-15%
O=C(Nc1ccc(S(=O)(=O)NC2CCCCC2)cc1)c1ccc(Br)o1	14µM*	3	-21%[46.1 µM]	21%[38.3 µM]	-7%	-13%
CC(C)CN(CC(C)C)S(=O)(=O)N1CCC(C(=O)NCc2cccs2)CC1	-8%	6	-19%[46.1 µM]	-3%[38.3 µM]	7%	9%
O=C(Nc1ccc(Br)c(Cl)c1)C1CC1	18µM*	8[1.84 µM]	14%[46.1 µM]	28%[38.3 µM]	-13%	u
COc1cc(NS(=O)(=O)c2ccc(C)c(C)c2)c(OC)cc1Cl	-10%	4	-27%[46.1 µM]	30%[38.3 µM]	u	3%
O=C(Nc1ccc2c(c1)OCCO2)C1CCN(c2nnnn2-c2ccccc2)CC1	-3%	-2	u	-6%[38.3 µM]	3.5µM*	-4%
COc1ccc(S(=O)(=O)N2CCN(Cc3ccc4c(c3)OCO4)CC2)c2ccccc12	-27%	3	-15%[46.1 µM]	3%[38.3 µM]	u	1%
O=C(NCc1ccccc1Cl)C(=O)NCC1OCCN1S(=O)(=O)c1cccs1 (centres undefined)	x	x	-5%	6%	14µM*	x
CCOCC(=O)Nc1cccc(C(=O)OCC)c1	-5%	-5	-8%[46.1 µM]	15%[38.3 µM]	u	-6%
O=C(COC(=O)CNC(=O)C1CCCCC1)Nc1ccc2c(c1)OCCO2	x	x	14%	3%	-4%	x
O=C(NNC(=S)Nc1ccccc1)c1cccc(Br)c1	-7%	4	-23%[46.1 µM]	-14%[38.3 µM]	20µM*	-6%
O=C(OCCOCCO)c1ccccc1Nc1cccc(C(F)(F)F)c1	-8%	0[20.6 µM]	x	19%	7%[20.9 µM]	-7%[25.6 µM]
SMILES	HPGD inh	IMPase cell inh	NPSR antagonist	IMPase Li inh	ALDH1A1 inh	12-hLO inh
CCN1C(=O)C(O)(CC(=O)c2ccc3c(c2)OCCO3)c2ccccc21 (centres undefined)	-16%	1	5%[46.1 µM]	-2%[38.3 µM]	u	2%
CCOC(=O)c1[nH]c2c(c1C)C(=O)CC(c1ccco1)C2 (centres undefined)	-19%	2	u	19%[38.3 µM]	u	-11%
CCC1=NN2C(=N)/C(=C\c3cccn3-c3ccc(OC)cc3)C(=O)N=C2S1	x	x	-44%	-2%	u	x
O=C(/C=C/c1ccccc1)N1CCN(c2c(Cl)cccc2[N+](=O)[O-])CC1	14µM*	x	-29%	17%	u	-2%
O=C(NCc1ccco1)c1ccc(COc2cc(Cl)ccc2Cl)cc1	18µM*	-10	-22%	18%	4%	-5%
Cc1oc(/N=C/c2ccc(O)cc2O)c(C#N)c1C	x	x	-3%	1%	u	x
NS(=O)(=O)c1cc2c(cc1C(F)(F)F)NCNS2(=O)=O	3%	5[20.6 µM]	12%	-4%	-9%	-1%
COc1ccc(CNC(=O)CC2Sc3ccccc3NC2=O)cc1 (centres undefined)	x	x	10%	-6%	6%	x
O=C(Oc1ccccc1)N1CCC2(CC1)CN(c1ccccc1)C2	-2%	x	x	5%	-10%	-11%
CC(C)(CSc1ccccn1)NS(=O)(=O)c1ccc(Cl)cc1	-8%	x	-5%	25%	10µM*	-6%
Cc1nn(C)c(C)c1CNC(=O)Nc1cccc(Cl)c1C	x	x	30%	3%	5%	x
CN(C)/C=C1\NC(=S)N(c2ccc(Cl)cc2)C1=O	x	x	0%	4%	20µM*	x
CC1(C)CC(=O)C2=C(C1)c1c(ccc3ccccc13)NC2c1cc([N+](=O)[O-])cc([N+](=O)[O-])c1O (centres undefined)	x	x	29%	22%	11µM*	x
COc1ccc(CN2CC(C(=O)NCCc3ccccc3)CC2=O)cc1 (centres undefined)	-3%	4	-4%[46.1 µM]	3%[38.3 µM]	-5%	1%
O=C(O)c1ccccc1N/N=C/c1c(Sc2nnnn2-c2ccccc2)nc2ccccn2c1=O	x	x	28%	x	2µM*	x
Cc1cccc(NC(=O)c2ccc(-c3ccccc3[N+](=O)[O-])o2)c1	x	x	36%	15%	2.2µM*	x
CC(=NC1CC1)c1c(-c2ccccc2)[nH]n(-c2nc3ccccc3s2)c1=O	-10%	-4	u	30%[38.3 µM]	-2%	21%
COc1cc(=O)n2c(-c3ccccc3)csc2n1	-13%	4	0%[46.1 µM]	4%[38.3 µM]	1%	-2%
COc1ccc2[nH]c(C)c(CCNC(=S)Nc3cccc(C)c3C)c2c1	-8%	x	-23%	17%	2%	-28%
O=C(CCS(=O)(=O)c1ccc(Br)cc1)Nc1cc(F)ccc1F	-2%	x	-10%	-2%	22µM*	-1%

Source: PubChem BioAssay (National Center for Advancing Translational Sciences (NCATS))
